An excerpt weighted towards active compounds, which were near 1.2% of everything screened.
Six1-Eya2 inh: qHTS Assay for Inhibitors of the Six1/Eya2 Interaction; Homeobox protein SIX1 (Homo sapiens) + Protein phosphatase EYA2 (Homo sapiens), …; AlphaScreen GST-Six1/His-Eya2 binding, biochemical; stronger effect = lower value; activity change, % (no concentration beside the values); 360,000 compounds, 0.56% hits; in the data active = activity change below about -65%; inconclusive = mostly about -30% to -63%
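AlphaScreen with GST-Six1 and His-Eya2 (5X mix: 250 nM and 500 nM), glutathione donor and nickel acceptor beads; buffer 50 mM Tris pH 8.0, 300 mM NaCl, 1 mM TCEP; 1 h at 37 C in the dark.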
USP2a block: qHTS Assay for Inhibitors of Ubiquitin-specific Protease USP2a Using CHOP2 as the Reporter. Potency, µM (highest dose often 38.3 µM), inactives show at the top dose activity change, negative = inhibition, most hits filed as inhibitors. USP2 core, Ub-CHOP2 coupled fluorogenic reporter, 485/531. Ubiquitin carboxyl-terminal hydrolase 2 (Homo sapiens), O75604. 330,000 compounds, 0.01% hits;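 note: potency is the fitted concentration of half-maximal effect; plate controls were DMSO wells for no effect and full inhibition by NEM control for full effect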
Target sequence (O75604 whole entry, looked up): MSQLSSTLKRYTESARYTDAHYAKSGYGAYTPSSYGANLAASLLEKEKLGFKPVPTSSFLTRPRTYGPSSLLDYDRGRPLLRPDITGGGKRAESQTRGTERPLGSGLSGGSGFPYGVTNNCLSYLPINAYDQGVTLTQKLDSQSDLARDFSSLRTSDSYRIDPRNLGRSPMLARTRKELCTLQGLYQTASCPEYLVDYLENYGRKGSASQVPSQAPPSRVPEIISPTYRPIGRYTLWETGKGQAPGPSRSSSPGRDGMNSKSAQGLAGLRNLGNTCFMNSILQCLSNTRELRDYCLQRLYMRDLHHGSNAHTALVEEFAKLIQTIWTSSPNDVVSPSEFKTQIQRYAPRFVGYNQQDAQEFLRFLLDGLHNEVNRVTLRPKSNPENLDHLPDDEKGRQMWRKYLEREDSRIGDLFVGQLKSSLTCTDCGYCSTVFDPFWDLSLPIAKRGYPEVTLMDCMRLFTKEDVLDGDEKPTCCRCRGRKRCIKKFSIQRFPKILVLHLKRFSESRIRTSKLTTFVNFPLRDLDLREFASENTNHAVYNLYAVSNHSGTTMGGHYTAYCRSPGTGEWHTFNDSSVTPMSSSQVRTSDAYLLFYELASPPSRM
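Deubiquitinase activity read as fluorescence (485/531 nm) after Ub-CHOP2 cleavage activates the enterokinase reporter on its substrate; USP2 core 10nM, Ub-CHOP2 and substrate 25nM each, 30min compound preincubation then 60min RT; data normalized to NEM, curves fitted.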
uPA generation: qHTS for Inhibitors of Cell Surface uPA Generation; cell surface uPA generation assay, qHTS; Potency, µM (titrated, usually from 38.3 µM), inactives show top-dose activity change, negative = inhibition, hits mostly inhibitors; 330,000 compounds, 0.31% hits; active = well fitted inhibition curve with a large enough effect; inconclusive = small, poorly fitted or top-dose-only effect; inactive = no such curve, though single readings can be large or run the other way; tested in mouse RAW 264.7 cells; note: potency is the fitted concentration of half-maximal effect; nearly all actives have a fitted effect of over 55% in size
Eya2 phos inh: qHTS Assay for Inhibitors of the Phosphatase Activity of Eya2. recombinant Eya2, OMFP fluorescence dephosphorylation (OMFP is methylfluorescein phosphate). Potency, µM (doses to about 76.9 µM), for inactives: at the highest dose activity, negative = inhibition, usual class: inhibitors. 330,000 compounds, 0.006% hits. AID 488837, 2010; note: potency is the fitted concentration of half-maximal effect
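Eya2 (0.2 uM) preincubated 10 min at ambient with compound, then OMFP substrate added at 50 uM; 10 min reaction in 50 mM HEPES pH 7.5, 50 mM NaCl, 5 uM MgCl2, 0.05% BSA, 1 mM DTT. Fluorescence read at Ex 485/Em 525 nm.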
CtBP-E1A blk: qHTS Assay for Inhibitors of the CtBP/E1A Interaction. CtBP / adenovirus E1A interaction (AlphaScreen). activity change, % (test concentration not listed). 340,000 compounds, 0.49% hits. AlphaScreen GST-E1A/His-CtBP binding, 1536-well; stronger effect = lower value; in the data active = activity change below about -65%; inconclusive = mostly about -30% to -63%
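Steps: dispense buffer (Tris pH 8.0, NaCl 300 mM, TCEP 1 mM, BSA, Tween 20); add 5X protein mix (GST-E1A, His-CtBP, 125 nM each); pin 23 nL compound; 2 h at 37 °C, dark; add 5X beads (50 ug/mL); 1 h; read.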
L3MBTL1 block: qHTS Assay for the Inhibitors of L3MBTL1; Lethal(3)malignant brain tumor-like protein 1 (Homo sapiens), Q9Y468; AlphaScreen L3MBTL1–H3K9me1 peptide binding; Potency, µM (doses to about 57.1 µM), for inactives: at the highest dose activity, negative = inhibition, usual class: inhibitors; 230,000 compounds, 0.66% hits; AID 485360, 2010; note: potency is the fitted concentration of half-maximal effect; nearly all actives have a fitted effect of over 60% in size
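AlphaScreen assay: L3MBTL1 (50 nM final) was preincubated 30 min at room temperature with biotinylated H3(1-15)K9me1 peptide (75 nM final), then 30 min with library compounds; streptavidin donor and nickel chelate acceptor beads (10 ug/mL final) added, 30 min dark.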
The depositor's hits bear a star; u = inconclusive; x = not tested or not shown; [ ] = dose if it differs, or a comment. Unless noted, calls come from the whole dose curve; as a rule, active = well fitted curve in the direction sought with a large enough effect; inconclusive = small, poorly fitted or top-dose-only effect, or another doubt; inactive = no such curve, though single readings can be large; an effect the other way counts as inactive or inconclusive. Unless noted, % is set by controls: 0 for no effect and ±100 for the full control effect.

SMILES | Six1-Eya2 inh | USP2a block | uPA generation | Eya2 phos inh | CtBP-E1A blk | L3MBTL1 block
CC(=O)OCC1=C(C(=O)O)N2C(=O)C(NC(=O)c3ccc(F)cc3)C2SC1 (centres undefined) | 2.9 | -3.0% | 17.9% | 14.2% | x | -17.1%
O=C(Nc1ccccn1)c1cc2ccccc2o1 | 1.0 | 1.9% | u | 9.9% | 6.4 | 4.5%
CC(C)Nc1nnc(SCC(=O)Nc2ccc3c(c2)C(=O)c2ccccc2C3=O)s1 | -74.2* | -1.0% | -9.2% | 0.1% | 4.0 | u
Cc1ccc(NC(=O)c2cccnc2)c([N+](=O)[O-])c1 | -5.2 | -1.2% | 3.55µM* | -11.6% | 0.1 | -2.6%
O=C(COC(=O)Cn1cnc2ccccc21)Nc1ccc2c(c1)C(=O)c1ccccc1C2=O | -28.9 | -0.4% | 11.2µM* | 2.9% | x | -12.9%
CS(=O)(=O)Nc1cccc(NC(=O)c2cccc3c(-c4cccc(C(N)=O)c4)coc23)c1 | u | x | x | x | -71.7* | x
CC(=O)/C(=N/Nc1ccc([N+](=O)[O-])cc1)N1CCCc2ccccc21 | 0.4 | 12.5% | 1.7% | 9.3% | 2.1 | x
Cc1nc(-c2ccccc2)nc2n[nH]c(N)c12 | -9.4 | x | 2.8% | x | -4.9 | x
CCn1c(-c2ccccc2)c(C(=O)CC#N)c2ccccc21 | 2.7 | 1.9% | 1.8% | -15.0% | -2.1 | 5.3%
CCCCn1c(N)c(N(CCOC)C(=O)CN2C(=O)NC3(CC(C)CC(C)(C)C3)C2=O)c(=O)[nH]c1=O (centres undefined) | -0.5 | x | 3.5% | x | 0.0 | x
CCOC(=O)N1CCN(S(=O)(=O)c2ccc(OC)c(Br)c2)CC1 | -3.4 | -0.8% | 2.4% | 4.2% | x | 0.3%[2.29 µM]
COc1ccc(-c2cc(C(=O)OCC(=O)c3cccc([N+](=O)[O-])c3)c3cc(C)ccc3n2)cc1 | 2.1 | 2.4% | 0.8% | 6.3% | -6.4 | -2.0%
COc1ccc(C2=Nn3c(nnc3-c3ccccn3)SC2)cc1 | -67.1* | 2.8% | -11.6% | 1.4% | u | u
C(=Cc1c[nH]c2ccccc12)c1ccc2ccccc2n1 | 11.4 | x | -11.0% | x | 31.6 | x
Cc1[nH][nH]c(=O)c1C(c1ccc(-c2ccccc2C(=O)O)o1)c1c(C)[nH][nH]c1=O | u | 0.0% | -1.5% | 10.9% | 0.9 | 31.6µM*
Cc1ccc(S(=O)(=O)NC2=C(N3CCN(c4ccccc4F)CC3)C(=O)c3ccccc3C2=O)cc1 | -5.4 | -3.3% | 4.7% | 0.1% | -5.4 | -9.9%
O=C(NC1CCCCC1)c1n[nH]c2c1CCCCC2 | 1.5 | 1.2% | 3.16µM* | -2.9% | 8.7 | -10.2%
Cc1ccc(Cn2ccc(NC(=O)c3cc(C4CC4)on3)n2)cc1 | 5.5 | -1.0% | -2.3% | -7.6% | -3.1 | -0.5%
O=C(COc1c(Br)cc(Br)c2cccnc12)N1CCCCC1 | -11.8 | -2.9% | -5.7% | -4.9% | -6.9 | -29.7%
COc1ccc(-n2nc([N+](=O)[O-])c(=NCCc3ccccc3)n2O)cc1 | u | -0.9% | 10µM* | -9.0% | -8.4 | -15.1%
O=C1OC2(c3ccccc31)c1cc(I)c(O)c(I)c1Oc1c2cc(I)c(O)c1I | x | u | x | u | x | 3.16µM*
O=C(CSc1nnc(NC2CCCCC2)s1)Nc1ccc2c(c1)C(=O)c1ccccc1C2=O | u | 0.2% | -5.9% | -1.9% | x | -12.7%
CCN(CC)CCn1c2ccccc2c2nc3ccccc3nc21 | 0.8 | -3.5% | 10µM* | -0.3% | x | 12.6%
O=C(Nc1nccs1)c1ccc(CSc2nnnn2-c2ccccc2)cc1 | -68.3* | -1.6% | x | 12.5% | -78.9* | -24.5%
CC(C)CC(=O)Nc1ccnn1C1CCN(C(=O)c2ccc(F)cc2Cl)CC1 | 10.1 | 3.2% | -2.6% | 5.3% | 5.0 | x
SMILES | Six1-Eya2 inh | USP2a block | uPA generation | Eya2 phos inh | CtBP-E1A blk | L3MBTL1 block
O=C(OCC(=O)N1CCCc2ccccc21)c1ccc(S(=O)(=O)C(F)F)cc1 | 6.3 | 1.0% | 0.2% | 22.7% | 4.8 | 3.1%
Cc1cc(Cl)ccc1NC(=O)c1ccc2c(c1)OCO2 | -9.9 | -1.2% | -4.5% | 8.0% | -12.2 | 5.1%
C=CCN1c2ccccc2[C@]23C[C@@H](C(=O)OC)N(C(=O)c4cc(C)oc4C)C2=NC(C(=O)OC)=C(C(=O)OC)[C@H]13 | -21.8 | -1.4% | 5.62µM* | 4.3% | x | x
O=C(CC1C(=O)NCCN1Cc1ccccn1)NCCc1ccccc1F (centres undefined) | u | 3.8% | 5.6% | -9.7% | u | x
COc1cccc(/C=N/NC(=O)c2ccc([N+](=O)[O-])cc2Cl)c1O | -89.4* | -0.3% | -12.3% | 2.1% | -87.8* | -9.4%
Cc1cc(=O)c2c(O)c(O)ccc2o1 | 2.8 | -1.6% | -1.8% | 2.2% | 1.0 | 17.8µM*
COc1ccc(N=Nc2cc(-c3ccccc3)ccc2O)cc1 | u | 0.9% | 2.8% | -0.2% | -69.3* | u
Cc1ccc2[nH]c3c(c2c1)SC(C)(C)CC3=O | 2.6 | -0.1% | 10.6% | -10.5% | x | 11.7%
COc1cc(O)c(C=NN2C(=O)CSC2=S)c(OC)c1 | -87.2* | x | x | x | u | x
Oc1ccc(C=NNC(=S)Nc2ccccc2)nc1 | -96.7* | x | x | x | -76.5* | x
Cc1ccc(OCC(=O)Nc2nc(-c3ccccn3)cs2)c(C)c1 | u | -3.9% | 1.2% | 0.0% | u | -12.8%
CCN(C(=O)COC(=O)c1cccc(S(=O)(=O)N2CCOCC2)c1)C1CCS(=O)(=O)C1 (centres undefined) | -1.1 | -0.3% | -2.3% | 3.3% | 2.0 | -6.6%
COc1ccccc1CNC(=O)CSc1ccc(-c2ccccn2)nn1 | -67.4* | 4.7% | -6.6% | -3.4% | x | x
Cc1ccc(N(C)S(=O)(=O)c2cccc(C(=O)NCCCN3CCCC3=O)c2)cc1 | -0.1 | 1.7% | 10.0% | -23.9% | x | 32.5%
O=c1c(CO)cc(CO)cc(CO)c1O | -89.9* | -2.0% | 7.3% | -8.3% | x | x
Cc1cccc(-n2ncc3c(N4CCCC4)ncnc32)c1 | -8.7 | 0.6% | -19.4% | -4.2% | 10.1 | 3.9%
O=[N+]([O-])c1ccc(Sc2cccc3cccnc23)cc1 | -17.6 | 0.1% | 9.3% | 23.4% | -16.8 | x
Cc1ccsc1C(=O)N1CCC1(C)C(=O)Nc1ccc2c(c1)OCCO2 (centres undefined) | -6.9 | x | x | x | 1.4 | x
COc1cc(/C=C2\C(=O)N(c3ccc(NC(C)=O)cc3)N=C2c2ccccc2)ccc1O | 1.6 | 1.0% | -0.6% | -2.2% | -0.7 | -2.9%
Cc1cccc(OC(C)C(=O)Nc2nc(-c3cccnc3)cs2)c1 (centres undefined) | -9.9 | x | x | x | -6.4 | x
O=S(=O)(O)c1cccc2c(N=Nc3ccc(O)c4ncccc34)cccc12 | 32.0 | -9.1% | -28.7% | -9.0% | -92.3* | x
c1cncc(CSc2ccc(-c3cccnc3)nn2)c1 | 0.8 | -0.3% | -1.7% | -17.3% | 0.0 | x
NC(Cc1ccc(F)cc1)c1csc(Nc2cc(NCc3ccco3)ncn2)n1 (centres undefined) | u | x | x | x | -76.3* | x
CCOc1ccc(-c2nnc3n2N=C(c2ccc(OC)cc2)CS3)cc1 | 3.1 | -8.3% | -3.7% | -2.1% | 1.0 | -1.4%

Screens from PubChem BioAssay.
